TDP1 cell noCPT: qHTS for Inhibitors of human tyrosyl-DNA phosphodiesterase 1 (TDP1): qHTS in cells in absence of CPT | AID 686978, 2013 | Potency, µM (series often up to 46.2 µM), actives largely listed as inhibitors | DT40 Tdp1-/- hTDP1 cells, no CPT, ATP luminescence, 48 h | actives 15% (n = 420,000); further: nearly all actives have a fitted effect of over 55% in size
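Stably hTDP1-transfected Tdp1-null chicken DT40 cells were treated with library compounds minus camptothecin and grown for at least 48 hr at 37 °C, after which cellular ATP was quantified by luminescence.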
IL-1B inflam inh: inflammasome signaling inhibition, IL-1 beta readout; THP-1 LPS/ATP IL-1B secretion, AlphaLISA, 16 h; hits give low values; activity change, % at 57.5 µM; actives 4.7% (n = 360,000); in the data active means activity change below about -50%; inconclusive means mostly about -30% to -49%
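THP-1 cells pretreated 1 hr with compounds (up to 57.5 uM final), then stimulated with LPS (250 ng/mL final) plus ATP (1.25 mM final); secreted IL-1B measured by AlphaLISA after 16 hr, decreased signal indicating inhibition.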
TGFb inhibitor: blocks TGF-b signaling. HepG2 CAGA-GFP TGF-b/SMAD3 reporter, GFP fluorescence, 18 h; TGF-beta stimulated, 500 pg/mL final. Potency, µM (doses to about 46.1 µM), most hits filed as inhibitors. actives 1.2% (n = 410,000). AID 588855; further: nearly all actives have a fitted effect of over 65% in size
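TGF-beta reporter screen: HEPG2 CAGA-GFP, 1% FBS, 500 pg/mL TGF-beta final, 18 h; per-cell GFP summed per well; curves fitted and categorized by class.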
HepG2 viability: kills HepG2 cells in TGF-b inhibitor counter-screen. HepG2 CAGA-GFP viability, ATP luminescence, 18 h. Potency, µM (highest dose often 46.1 µM), actives largely listed as cytotoxic. actives 0.76% (n = 410,000)
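HepG2 CAGA-GFP cells (1000/well, DMEM with 1% FBS) received compound, then TGF-beta at 500 pg/mL final, and were incubated 18 hours at 37 degrees C. Viability was read by CellTiter-Glo luminescence. Media-only wells were set as complete cell-killing and DMSO as no toxicity.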
DT40 TDP1 CPT: DT40-hTDP1 cell growth loss with CPT. Potency, µM (series often up to 46.2 µM), usual class: inhibitors. actives 12% (n = 420,000). chicken DT40 Tdp1-/-;hTDP1 cells + 20 nM CPT, ATP luminescence, 48 h. AID 686979; further: nearly all actives have a fitted effect of over 55% in size
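Chicken DT40 Tdp1-/- cells stably complemented with human TDP1 were seeded at 400 cells/well in medium containing 20 nM camptothecin, exposed to pin-transferred compounds, and grown at 37 °C for at least 48 hr. Viability was read as ATP luminescence.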
TDP1 block: inhibitors of human tyrosyl-DNA phosphodiesterase TDP1; Q9NUW8; recombinant TDP1, AlphaScreen DNA substrate cleavage; Potency, µM (series often up to 130 µM), most hits filed as inhibitors; actives 0.28% (n = 350,000); further: nearly all actives have a fitted effect of over 40% in size
Target sequence (Q9NUW8 whole entry, looked up): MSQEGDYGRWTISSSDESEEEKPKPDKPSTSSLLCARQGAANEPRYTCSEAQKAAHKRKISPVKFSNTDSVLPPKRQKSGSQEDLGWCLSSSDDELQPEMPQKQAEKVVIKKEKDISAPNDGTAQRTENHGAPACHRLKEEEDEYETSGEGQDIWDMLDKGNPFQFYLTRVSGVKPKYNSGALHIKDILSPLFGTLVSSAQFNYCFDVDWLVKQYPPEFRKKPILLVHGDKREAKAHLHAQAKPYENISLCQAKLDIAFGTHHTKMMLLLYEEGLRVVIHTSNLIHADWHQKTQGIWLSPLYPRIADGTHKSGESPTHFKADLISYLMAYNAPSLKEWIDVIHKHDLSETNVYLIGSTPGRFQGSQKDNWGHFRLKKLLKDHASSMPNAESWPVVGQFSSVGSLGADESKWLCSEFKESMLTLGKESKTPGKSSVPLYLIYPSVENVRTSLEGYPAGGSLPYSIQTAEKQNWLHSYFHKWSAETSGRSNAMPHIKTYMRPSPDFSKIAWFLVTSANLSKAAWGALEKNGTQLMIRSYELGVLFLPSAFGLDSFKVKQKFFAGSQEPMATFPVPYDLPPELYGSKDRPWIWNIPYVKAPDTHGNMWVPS
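Tdp1 1 nM final; 15 min RT w/ cpd; substrate 15 nM, 5 min; beads 10 ug/ml, 10 min; AlphaScreen read. Neg ctrl: no enzyme.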
A number is an active result; n = inactive; u = inconclusive; x = no result given; [ ] = another dose, or the depositor's remark. This is a sample that favours compounds with a hit; in the whole collection about 19% have one here. Unless noted, the call rests on the fitted dose curve; in most records, active means well fitted curve in the direction sought with a large enough effect; inconclusive means small, poorly fitted or top-dose-only effect, or another doubt; inactive means no such curve, though single readings can be large; an effect the other way counts as inactive or inconclusive.

SMILES | TDP1 cell noCPT | IL-1B inflam inh | TGFb inhibitor | HepG2 viability | DT40 TDP1 CPT | TDP1 block
Cc1cc2c(cc(C(=O)OC(C)C(=O)NCc3ccc(F)cc3)n2C)o1 (stereo not drawn) | n | n | n | n | n | x
CON(C)c1nc(OCCNC(=O)COc2ccc(Cl)cc2C)nc(N(C)C)n1 | 8.2µM | n | n | n | 8.2µM | n
COc1ccc(-c2nnc(N3CCCCC3)c3ccccc23)cc1 | 18µM | -66 | n | n | 23µM | n
CC(C)N(Cc1nc(-c2ccccc2)no1)C(=O)C(Cl)(Cl)Cl | n | u | n | n | n | n
O=c1cc(O)c2c([nH]1)CCC2 | n | x | n | n | n | x
Cc1cccc(C)c1NC(=S)N/N=C/c1ccc(OCCC(C)C)cc1 | 7.3µM | u | n | n | 9.2µM | n
Cc1ccsc1/C=N/N=C/c1sccc1C | u | n | n | n | n | x
CC1(C)Oc2ccc3ccc(=O)oc3c2[C@@H](O)[C@H]1O | n | n | n | n | u | n
Cc1sc(NC(=O)CCl)c(C(=O)c2ccccc2)c1C | 9.2µM | -98 | u | 13µM | 18µM | n
COC(=O)C1=C(C)[C@H](O)[C@@H](C)[C@](C)(c2cc(OC)c(C)c(OC)c2COc2ccccc2)O1 | x | x | x | x | x | n
O=C(N/N=C/c1ccc(N2CCCCC2)o1)c1ccccc1 | 12µM | -96 | n | n | 9.2µM | n
Cc1ccnc(NC(c2ccccc2)c2ccc3cccnc3c2O)c1 (stereo not drawn) | 21µM | n | u | n | u | x
CN(Cc1ccccc1)C(=O)Cn1nnc(-c2ccccc2)c1COc1ccc2ccccc2c1 | 18.4µM | n | n | n | 23.1µM | x
CC(C)n1c(SCC(=O)c2ccc(F)cc2)nc2c(sc3ccccc32)c1=O | n | x | n | n | n | n
Cc1ccc(C)c(CN2C(=O)c3ccccc3S(=O)c3ccc(C(=O)NCCCN4CCCC4)cc32)c1 (stereo not drawn) | u | n | n | n | u | n
CC(C)N1CCN(c2ccc(OCC3COC(Cn4cncn4)(c4ccc(Cl)cc4Cl)O3)cc2)CC1 (stereo not drawn) | u | -53 | n | n | u | x
Cc1ccc(NC(=O)CC2S/C(=N/N=C/c3c[nH]c4ccccc34)NC2=O)cc1 (stereo not drawn) | n | n | n | n | n | n
COc1ccc(C(=O)/C=C2/c3ccccc3CC(C)(C)N2C)cc1OC | 16µM | n | n | n | u | n
O=C(CCn1cnc2onc(-c3ccc(F)cc3)c2c1=O)N1CCN(c2ccccc2F)CC1 | u | x | u | n | u | n
COc1cc(OC)cc(C(=O)Nc2ccc3nc(N4CCCCC4)cc(C)c3c2)c1 | 16µM | x | n | n | 15µM | n
COc1ccccc1CNC(=O)CCCn1c(=O)c2ccccc2n(Cc2ccc(F)cc2)c1=O | u | x | n | n | 16µM | n
C=C(C)C1COc2cc3oc(=O)ccc3cc2O1 (stereo not drawn) | n | x | x | x | n | n
CCCNC(=O)OCc1cccnc1Sc1ccc(C)cc1 | 14.6µM | n | n | n | u | n
CCOc1ccccc1CNC(=O)c1cccn1-c1nnc(N2CCCCC2)s1 | u | x | u | n | u | n
CO[C@@H]1[C@@H](OC2OC(C)C(OC3CC(C)(O)C(OC(=O)CC(C)C)C(C)O3)C(N(C)C)C2O)[C@@H](CC=O)C[C@@H](C)C(=O)/C=C\C2O[C@H]2C[C@@H](C)OC(=O)C[C@H]1OC(C)=O (stereo partly drawn) | 3.2µM | x | u | n | 5.6µM | x
SMILES | TDP1 cell noCPT | IL-1B inflam inh | TGFb inhibitor | HepG2 viability | DT40 TDP1 CPT | TDP1 block
CC(=O)OCC(=O)[C@@]12OC3(CCCC3)OC1CC1C3CCC4=CC(=O)C=C[C@@]4(C)[C@]3(F)C(O)C[C@]12C (stereo partly drawn) | x | x | x | x | x | n
O=C(NCCC[N+]1=CC=N[C@H]1c1ccccc1)N1CCCc2nc(-c3ccc(Br)cc3)ccc21 | x | x | x | x | x | n[21 µM]
COc1ccc(C)cc1NC(=O)CCCN1C(=O)C(c2ccccc2)Oc2cccnc21 (stereo not drawn) | u | n | n | n | u | n
O=C(NCc1ccccc1)C(=O)Nc1nc(C23CC4CC(CC(C4)C2)C3)cs1 | u | n | n | n | 23µM | n
COc1ccc(NS(=O)(=O)c2cccc(C(=O)N3CCN(C/C=C/c4ccccc4)CC3)c2)cc1 | 16µM | n | n | n | 23µM | x
COc1ccc(C(=O)N(CCc2ccccc2)Cc2ccccc2)cc1S(=O)(=O)N1CCOCC1 | 16µM | n | n | n | 23µM | n
CC(C)(C)C1CCN2CCCC(c3ccc([N+](=O)[O-])cc3)(C1)C21OCCO1 (stereo not drawn) | u | n | x | x | 21µM | x
COc1ccc(C(Nc2cc(C)ccn2)c2ccc3ccc(C)nc3c2O)cc1 (stereo not drawn) | u | n | n | n | u | x
COc1ccc2c(c1)Cc1sc(NC(=O)c3cccc(F)c3)nc1-2 | u | x | n | n | u | n
Cc1csc(NC(=O)c2ccccc2)n1 | n | n | n | n | n | x
Cc1cnc(C=O)c2cccc([N+](=O)[O-])c12 | 3.7µM | u | n | n | 5.8µM | x

Source: PubChem BioAssay (National Center for Advancing Translational Sciences (NCATS))
